Source: the supplement of paper PMC10498489
The whole screen tested about 2,300 compounds, of which about 330 (14%) showed activity. These entries were drawn from the full list. Unmarked numbers belong to inactive results.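 How the source made its calls: active = median modified Z-score above 1.96; inactive = 1.96 or below.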

The compounds below were run on HepG2 Srxn1-GFP reporter cells (+30 nM CDDO-Me) (assay: Srxn1-GFP intensity median modified Z-score relative to plate median; higher = stronger NRF2 / oxidative stress reporter activation, active = hit call of the paper). Settings: 10 µM; exposure time: 24h.
Summary of the method: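 Per-cell cytoplasmic GFP was measured on confocal images of formaldehyde-fixed, Hoechst-stained HepG2 Srxn1-GFP BAC reporter cells, excluding images with fewer than 100 cells. Before this, the cells (20,000 per well, 96-well plates) were co-exposed for 24 h to compound at 10 μM and an NRF2 activator at 30 nM with ≤0.1% DMSO, in three replicate plates. Each value is the median over replicates of the per-plate modified Z-score of GFP intensity. That score was scaled with 1.4826 × median absolute deviation.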

SMILES	Srxn1-GFP intensity median modified Z-score
CC1(C)C2CC[C@]3(C)C(C(=O)C=C4C5C[C@@](C)(C(=O)O)CC[C@]5(C)CC[C@]43C)[C@@]2(C)CC[C@@H]1OC(=O)CCC(=O)O (some centres not stated) [euspeclibcmpd2080]	-0.0685
CC[C@H]1OC(=O)C(C)[C@@H](O[C@H]2C[C@@](C)(OC)[C@@H](O)[C@H](C)O2)[C@H](C)[C@@H](O[C@@H]2O[C@H](C)C[C@H](N(C)C)[C@H]2O)[C@](C)(O)C[C@@H](C)[C@@H]2N[C@@H](COCCOC)O[C@H]([C@H]2C)[C@]1(C)O (some centres not stated) [euspeclibcmpd652]	-0.125
C/C=C/CC(C)C(O)C1C(=O)NC(CC)C(=O)N(C)CC(=O)N(C)C(CC(C)C)C(=O)NC(C(C)C)C(=O)N(C)C(CC(C)C)C(=O)NC(C)C(=O)NC(C)C(=O)N(C)C(CC(C)C)C(=O)N(C)C(CC(C)C)C(=O)N(C)C(C(C)C)C(=O)N1C (configuration not stated) [euspeclibcmpd445]	8.19 (active)
COc1cccc(-c2cc(=O)c3cc(OC)ccc3o2)c1 [euspeclibcmpd1659]	-0.339
CC(C(=O)O)c1ccc2c(c1)[nH]c1ccc(Cl)cc12 (configuration not stated) [euspeclibcmpd425]	0.027
O=C1CC2(CCCC2)CC(=O)N1CCCCN1CCN(c2ncccn2)CC1 [euspeclibcmpd948]	0.569
CCCCCC1C(=O)CCC1CC(=O)OC (configuration not stated) [euspeclibcmpd1637]	-0.322
CC1CN(C(=O)CSc2nc3ccc(Br)cc3c3nc(=O)c(-c4ccccc4)nn23)CC(C)O1 (configuration not stated)	2.28 (active)
CC(C)c1ccc2c(c1)CCC1C(C)(C(N)=O)CCCC21C (configuration not stated) [euspeclibcmpd1367]	15.1 (active)
COc1ccc2oc(-c3ccccc3OC)cc(=O)c2c1	0.553
CCOC(=O)CCCCCCCCCCCCC1C=CCC1 (configuration not stated) [euspeclibcmpd2000]	-0.411
CCOc1ccc2ccccc2c1C(=O)NC1C(=O)N2C1SC(C)(C)C2C(=O)O (configuration not stated) [euspeclibcmpd2391]	-0.175
CCCc1nc(C)c2c(=O)[nH]c(-c3cc(S(=O)(=O)N4CCN(CC)CC4)ccc3OCC)nn12 [euspeclibcmpd760]	-0.393
CC(C)=C1CNC(C(=O)O)C1CC(=O)O (configuration not stated) [euspeclibcmpd2009]	0.265
Cn1c(=O)c2nc(Br)[nH]c2n(C)c1=O [euspeclibcmpd2124]	-0.455
OCCN1C[C@@H](O)[C@@H](O)C(O)C1CO (some centres not stated) [euspeclibcmpd679]	0.73
O=c1c2cc(O)c(O)cc2oc2cc(O)c(C3O[C@H](CO)[C@@H](O)[C@H](O)[C@H]3O)c(O)c12 (some centres not stated) [euspeclibcmpd1520]	-0.904
COc1c(-c2coc3cc4c(cc3c2=O)CC(OC(C)=O)C(C)(C)O4)ccc2c1C=CC(C)(C)O2 (configuration not stated) [euspeclibcmpd1654]	13.6 (active)
Cc1cc2nc3c(=O)[nH]c(=O)nc-3n(C[C@@H](O)[C@@H](O)[C@@H](O)CO)c2cc1C [euspeclibcmpd751]	-0.238
CCCN1C(=O)/C(=C/c2ccc(-n3ccnc3)cc2)SC1=S	9.18 (active)
NC(C=O)C(O)NNCc1ccc(O)c(O)c1O (configuration not stated) [euspeclibcmpd32]	-0.0581
CSCCC(NC(=O)[C@H](Cc1c[nH]c2ccccc12)NC(=O)CCNC(=O)OC(C)(C)C)C(=O)N[C@@H](CC(=O)O)C(=O)N[C@@H](Cc1ccccc1)C(N)=O (some centres not stated) [euspeclibcmpd918]	-0.345
Cc1cc(C(C)(C)CC(C)(C)C)ccc1OCCOCC[N+](C)(C)Cc1ccccc1 [euspeclibcmpd556]	24 (active)

SMILES	Srxn1-GFP intensity median modified Z-score
NCCS(=O)(=O)O [euspeclibcmpd625]	-0.209
O=C(O)c1cc(=O)[nH]c(=O)[nH]1 [euspeclibcmpd1192]	-0.551
OC[C@@H](O)[C@@H](O[C@@H]1O[C@H](CO)[C@H](O)[C@H](O)[C@H]1O)[C@H](O)[C@@H](O)CO [euspeclibcmpd2389]	-0.142
NC(=O)NCCCC(N)C(=O)O (configuration not stated) [euspeclibcmpd1533]	-0.136
CCCCC(=O)N(Cc1ccc(-c2ccccc2-c2nn[nH]n2)cc1)C(C(=O)O)C(C)C (configuration not stated) [euspeclibcmpd719]	-1.02
CON=C1C[C@]2(C[C@@H]3C[C@@H](C/C=C(\C)C[C@@H](C)/C=C/C=C4\CO[C@@H]5[C@H](O)C(C)=CC(C(=O)O3)[C@]45O)O2)O[C@H](/C(C)=C/C(C)C)C1C (some centres not stated) [euspeclibcmpd768]	-0.575
CN1CCN2c3ccccc3Cc3ccccc3C2C1 (configuration not stated) [euspeclibcmpd961]	0.112
CC[C@H]1OC(=O)C(C)[C@@H](O[C@H]2C[C@@](C)(OC)[C@@H](O)[C@H](C)O2)[C@H](C)[C@@H](O[C@@H]2O[C@H](C)C[C@H](N(C)C)[C@H]2O)[C@](C)(OC)CC(C)C(=O)C(C)[C@@H](O)[C@]1(C)O (some centres not stated) [euspeclibcmpd669]	1.56
O=C(O)CCCCCCCCCCCCC1C=CCC1 (configuration not stated) [euspeclibcmpd1516]	10.6 (active)
CCCCNC(=O)NS(=O)(=O)c1ccc(OC)cc1	1.61
CC1(C(=O)O)CCC2(C)CCC3(C)C(=C2C1)CC(=O)C1C2(C)CCC(O)C(C)(C)C2CCC13C (configuration not stated) [euspeclibcmpd1963]	-0.0731
COC(=O)c1cc(-c2ccccc2)nc2ccccc12	1.89
Cc1ccc2[nH]c3c(c2c1)CC(Nc1ccc(CCC(=O)N2CCCC2)cc1)CC3 (configuration not stated)	4.66 (active)
CC(C)(ON=C(C(=O)NC1C(=O)N2C(C(=O)O)=C(C[n+]3ccccc3)CSC12)c1csc(=N)[nH]1)C(=O)O (configuration not stated) [euspeclibcmpd603]	-0.205
O=c1c(O)cc(C2Oc3cc(O)cc(O)c3C[C@H]2O)cc2c(C3Oc4cc(O)cc(O)c4C[C@@H]3O)cc(O)c(O)c12 (some centres not stated) [euspeclibcmpd1420]	-0.548
N=c1[nH]c2c(c(=O)[nH]1)N(C=O)C(CNc1ccc(C(=O)NC(CCC(=O)O)C(=O)O)cc1)CN2 (stereo not drawn) [euspeclibcmpd2313]	-0.0509
COc1cc(O)c2c(c1)C(=O)c1cc(C)cc(O)c1C2=O [euspeclibcmpd1472]	0.0189
COC(=O)C[C@H]1C(C)(C)C(=O)C2CC3=C4CC(=O)O[C@@H](c5ccoc5)[C@]4(C)CCC3[C@@]1(C)C2=O (some centres not stated) [euspeclibcmpd2085]	-0.00623
Cc1cnn(CCC(=O)NC2CCCN(c3ccc(C)nn3)C2)c1 (configuration not stated)	1.37
CC1=c2c(C)c(O)c(C(=O)O)c(O)c2=CO[C@@H]1C [euspeclibcmpd1555]	1.14
O=C(O)CC(O)(CC(=O)O)C(=O)O [euspeclibcmpd2462]	0.449
COc1cc(C)c2c(c1C=O)Oc1c(c(C)c(O)c3c(O)oc(O)c13)OC2=O [euspeclibcmpd1947]	0.6
COc1ccc2c(c1)OCC(Cc1ccc(OC)c(OC(C)=O)c1)C2=O (stereo not drawn) [euspeclibcmpd1962]	1.39

SMILES	Srxn1-GFP intensity median modified Z-score
O=C(O)[C@H](O)[C@@H](O)[C@H](O)[C@H](O)CO [euspeclibcmpd2450]	0.571
O=C(O)CC(O)(CC(=O)O)C(=O)O [euspeclibcmpd2464]	-0.363
CN1C(CC(=O)c2ccccc2)CCCC1CC(O)c1ccccc1 (configuration not stated) [euspeclibcmpd1050]	-0.349
CNCCCN1c2ccccc2CCc2ccccc21 [euspeclibcmpd86]	1.22
CCCC[C@@H](CC)COC(=O)/C=C/c1ccc(OC)cc1 [euspeclibcmpd2186]	1.35
CC(=O)OCC(=O)[C@@]1(O)[C@H](OC(C)=O)CC2C3CC=C4CC(=O)C=C[C@]4(C)[C@@]3(F)[C@@H](O)C[C@@]21C (some centres not stated) [euspeclibcmpd1284]	-0.169
COc1c(CC(=O)c2cc3c(cc2O)OC(C)(C)C(O)C3)ccc2c1C=CC(C)(C)O2 (configuration not stated) [euspeclibcmpd1608]	7.77 (active)
CC1(C)CC2C(=O)CCC3OC3(C)CCC21 (configuration not stated) [euspeclibcmpd2011]	-0.362
CCC(=O)O[C@H]1[C@H](O[C@@H]2[C@@H](C)[C@H](O[C@H]3C[C@@](C)(OC)[C@@H](O)[C@H](C)O3)C(C)C(=O)O[C@H](CC)[C@@](C)(O)[C@H](O)C(C)C(=O)C(C)C[C@@]2(C)O)O[C@H](C)C[C@@H]1N(C)C (some centres not stated) [euspeclibcmpd411]	0.128
CC(=O)c1c(O)c(C)c(O)c2c1OC1=CC(=O)C(C(C)=O)C(=O)C12C (configuration not stated) [euspeclibcmpd1449]	12.3 (active)
CN(C)CC/C=C1/c2ccccc2COc2ccccc21 [euspeclibcmpd104]	1.4
COc1ccc2[nH]cc(CCNC(C)=O)c2c1 [euspeclibcmpd1720]	-0.164
Oc1cc2c(cc1O)=C1c3ccc(O)c(O)c3OCC1(O)C=2 (configuration not stated) [euspeclibcmpd1969]	-0.521
CCn1cc(N(CC(C)C)S(=O)(=O)CCC2CCOCC2)cn1	1.44
Oc1ccc2ccccc2c1 [euspeclibcmpd1176]	1.48
CC1(C)CC[C@]2(C)CC[C@]3(C)C(=CCC4[C@@]5(C)CC[C@H](O)C(C)(C)C5CC[C@]43C)C2C1 (some centres not stated) [euspeclibcmpd1345]	1.93
COC(=O)CC1C(C)(C)C(O)C2CC3=C4CC(O)OC(c5ccoc5)C4(C)CCC3C1(C)C2=O (configuration not stated) [euspeclibcmpd1860]	0.479
CC12CCC(=O)N1C(C(=O)NCCCNS(C)(=O)=O)CS2 (configuration not stated)	2.02 (active)
COc1ccc2oc(-c3ccccc3OC)cc(=O)c2c1 [euspeclibcmpd1670]	3.62 (active)
O=C(O[C@@H]1Cc2c(O)cc(O)cc2O[C@@H]1c1cc(O)c(O)c(O)c1)c1cc(O)c(O)c(O)c1 [euspeclibcmpd1546]	1.25
O=C(O)C1CC(=O)C(O)C(O)C1 (configuration not stated) [euspeclibcmpd2407]	-0.321
